# Source: PubChem (National Center for Advancing Translational Sciences (NCATS))
# HADH2 inhib – blocks human hydroxyacyl-CoA dehydrogenase type II; recombinant HADH2, NADH fluorescence, beta-hydroxybutyryl-CoA; Potency, µM (doses to about 57.1 µM), for the others: at the highest dose activity change, negative = inhibition, actives largely listed as inhibitors; Q99714; 3.4% of 73,000 active; note: potency is the fitted concentration of half-maximal effect; % is set by controls: 0 for no effect and ±100 for the full control effect; nearly all actives have a fitted effect of over 60% in size
# Target sequence (Q99714 whole entry, looked up, one chain of several): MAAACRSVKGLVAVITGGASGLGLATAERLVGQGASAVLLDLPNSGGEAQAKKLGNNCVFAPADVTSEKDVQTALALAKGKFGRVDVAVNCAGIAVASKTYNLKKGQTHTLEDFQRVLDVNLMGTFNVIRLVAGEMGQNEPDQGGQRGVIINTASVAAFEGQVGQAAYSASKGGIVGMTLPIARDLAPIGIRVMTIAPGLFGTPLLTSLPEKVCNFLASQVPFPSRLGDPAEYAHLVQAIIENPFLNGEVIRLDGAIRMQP
#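 E. coli-expressed His-tagged HADH2 tested at 20 nM in alkaline Tris buffer (pH 9.0); oxidation of 90 uM beta-hydroxybutyryl-CoA with 1 mM NAD+ tracked fluorimetrically for 4 min.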
# 4-MU autofl – compounds fluorescent in 4-MU spectral region; max dye-equivalent concentration, M; 11% of 59,000 active; compound autofluorescence, 340/450 nm, 4-MU equivalents; active compounds read high; in the data active = max dye-equivalent concentration above about 10 nM; inconclusive = mostly about 1.1 nM to 9.6 nM
#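 Compounds in 100 mM Tris, pH 8.0, sat 15 min at room temperature before fluorescence was read at 340 nm excitation/450 nm emission; a per-plate six-point 4-MU standard curve converted signals to dye-equivalent concentration at each compound concentration.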
# HSD17B inhib – inhibitors of human HSD17B10 dehydrogenase | Potency, µM (top dose mostly 57.1 µM), for the others: at the highest dose activity change, negative = inhibition, usual class: inhibitors | 7.6% of 75,000 active | recombinant HSD17B10, NADH fluorescence kinetic;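 note: the protocol describes HADH2 (HSD17B10) and not the HSD17B4 of the title; potency is the fitted concentration of half-maximal effect; % is set by controls: 0 for no effect and ±100 for the full control effect; nearly all actives have a fitted effect of over 70% in size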
#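 Activity followed as NADH fluorescence increase (ex 360, em 450 nm) every 30 seconds for 4 min, using final 90 uM beta-hydroxybutyryl CoA and 1 mM NAD+. Recombinant His-tagged enzyme, 20 nM, pH 9.0 Tris buffer, 15 min compound preincubation.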
# CRE Fsk mod – CRE-bla signaling modulation under forskolin stimulation | CHO CRE-bla reporter (cAMP response element driving beta-lactamase), forskolin EC10, beta-lactamase ratio | 2.5% of 71,000 active | AID 662 | Potency, µM (doses to about 38.2 µM), inactives show at the highest dose activity change, negative = inhibition, actives largely listed as activators; active = well fitted activation curve with a large enough effect in the signal ratio, with a control signal flat, not every such curve was filed as active; inconclusive = small, poorly fitted or top-dose-only effect, or effect the other way, or a change in a side signal; the % refers to the signal ratio; note: potency is the fitted concentration of half-maximal effect; % of control where 0% means no effect
#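 Modulation of forskolin-driven signalling is measured in CHO cells carrying a CRE-controlled beta-lactamase reporter. Cells are stimulated with EC10 NKH 477 in the presence of titrated compound for 3 h at 37 °C, then loaded with CCF4 for 2 h at room temperature.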
# A350 autofl – compound fluoresces in the Alexa 350 spectral region; 11% of 59,000 active; Compound autofluorescence, 340/450 nm, Alexa 350 dye-equivalents; active compounds read high; AID 590; max dye-equivalent concentration, M; in the data active = max dye-equivalent concentration above about 10 nM; inconclusive = mostly about 1.1 nM to 9.6 nM
# AID923 – qHTS Assay for Allosteric/Competitive Inhibitors of Caspase-1: Spectroscopic Profiling in AFC Spectral Region. compound fluorescence, AFC spectral region (405/520 nm). Potency, µM (series often up to 57.5 µM), for the others: at the highest dose fluorescence increase, usual class: activators. 1.1% of 75,000 active. AID 923, 2007; note: potency is the fitted concentration of half-maximal effect; 0% is about no effect
#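 Baseline compound fluorescence (AFC region, 405 nm ex/520 nm em) taken from the intercept of kinetic reads with 50 nM caspase-1 and 5 uM Ac-WEHD-AFC; normalized to an on-plate AFC standard curve; compounds titrated up to 57 uM.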
# Starred values were filed as active, the others as inactive; i = inactive; ? = inconclusive; . = no result shown; [ ] = another dose, or the depositor's remark. Compounds with a hit are over-represented: about 14% of the library has one in this group of screens. Unless noted, calls come from the whole dose curve; as a rule, active = well fitted curve in the direction sought with a large enough effect; inconclusive = small, poorly fitted or top-dose-only effect, or another doubt; inactive = no such curve, though single readings can be large; an effect the other way counts as inactive or inconclusive.
SMILES,HADH2 inhib,4-MU autofl,HSD17B inhib,CRE Fsk mod,A350 autofl,AID923
O=C(O)c1cccc(Cl)c1Cl,-6%,.,-1%,6%,.,-1%
COC(=O)N1CCC2(CCN(Cc3nccs3)CC2)CC1,-4%,i,-1%,4%,i,-1%
COc1ccc(O[C@H]2C=C[C@@H](c3ccccc3)O[C@H]2COC(=O)CC/C(C)=N/O[C@@H]2O[C@H](COC(C)=O)[C@H](OC(C)=O)[C@H](OC(C)=O)[C@H]2OC(C)=O)cc1,9%[11.4 µM],.,2%[11.4 µM],.,.,1%[11.5 µM]
Cc1ccccc1Br,-13%,.,0%,-5%,.,1%
CC1(C)Cc2c(sc3nc(-c4cc5ccccc5o4)n(N)c(=O)c23)CO1,0%,1.2e-07M*,-2%,13%,1.2e-07M*,2%
O=C1[C@H]2[C@H]3[C@H](O)[C@H](O)C/C(=N/OCc4ccccc4)[C@@H]3CC[C@@H]2C(=O)N1Cc1ccccc1,0%[11.4 µM],.,4%[11.4 µM],.,.,0%[11.5 µM]
CCCC[C@@H]1C[C@H]1C(NC(=O)Cc1ccccc1)c1ccc(-c2ccccc2)cc1 (stereo not given in full),7%,.,3%,15%,.,0%
O=C(c1csnn1)N1CCC2(CC1)CCN(c1ccccn1)CC2,5%,i,25µM*,5%,i,1%
CCn1c(Cn2nnc(-c3ccccc3)n2)nnc1SCC(=O)Nc1ccc(N(C)C)cc1,0%,i,-2%,-3%,i,0%
CCOc1ncccc1C(=O)Nc1ccc(-c2cn3ccsc3n2)cc1,-12%,2.8e-07M*,10µM*,?,3.8e-07M*,8%
CO[Si](CCCNCCC[Si](OC)(OC)OC)(OC)OC,7%,.,2%,-6%,.,-1%
Cc1noc(C)c1-c1nc(Nc2ccc(F)cc2)c2ccccc2n1,13µM*,?,i,15%,?,2%
COc1ccc(-c2cc(C(=O)Nc3c(C)nn(Cc4ccccc4Cl)c3C)no2)cc1,26%,i,3%,?,i,-1%
Cn1c(N2CCOCC2)nc(-c2ccccc2)c1-c1ccccc1,25µM*,?,32µM*,?,?,-2%
CCn1c(SCC(=O)O)nc2sc3c(c2c1=O)CCC3,.,i,.,.,i,.
CC(C)C1N=C2c3ccccc3N=C(SCc3cc(=O)n4cc(Cl)ccc4n3)N2C1=O (stereo not given),-20%,5e-08M*,-21%,1.3µM*,4.7e-08M*,1%
CCOC(=O)c1sc(NCc2ccco2)c(-c2nc3ccccc3s2)c1N,-9%,i,-7%,?,i,3%
CC(C)(C)OC(=O)N[C@@H](Cc1ccccc1)c1nnc(S(=O)(=O)Cc2ccccc2)o1,1.3µM*,i,-13%,?,i,-1%
CCC1(C)Cc2c(sc3nc4n(c(=O)c23)CCS4)CO1 (stereo not given),.,i,.,.,?,.
CC(C)(C)OC(=O)N[C@@H](Cc1ccccc1)c1nnc(SCC(=O)O)o1,5%,i,4%,1%,?,-1%
COCCOc1ccc(C(F)(F)F)cc1Nc1nc2ccccc2o1,?,i,25µM*,?,i,0%
Cn1c(=O)c2c(nc(SCCN3CCOCC3)n2Cc2ccccc2)n(C)c1=O,2%,i,1%,20%,i,-2%
c1csc(CNc2ncnc3ccc(-c4ccc5c(c4)OCO5)cc23)c1,-15%,i,25µM*,?,?,0%
Cc1cc(C)c(NC2=NCC(=O)N2C2CCCCC2)c(C)c1,3%,4.3e-08M*,3%,0%,4e-08M*,2%
COc1ccc(S(=O)(=O)Nc2ccccc2C(=O)NCc2ccco2)cc1,?,?,32µM*,-2%,?,1%
COc1ccc(NC(=O)N2CC3(CCN(C(=O)c4ccc(OC)cc4)CC3)C2)cc1,-8%,i,-1%,-7%,i,5%
